Only some compounds are listed: those with a hit (about 3.8% of all), similar ones and a draw of the others.
Yeast superoxide: reduction of superoxide in aged yeast, primary screen, HTS; S. cerevisiae aged cells, superoxide DHE fluorescence; stronger effect = lower value; superoxide response (% of plate mean), % at 10 µM; 330,000 tested, 0.18% active; AID 2690, 2010;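 active means superoxide response under a set limit, about three screen SD below normal, cut at about 65% in these data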;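 further: yeast aged for seven days with compound at 30 °C before DHE staining; 100% = average MFI of all compound-treated wells on the plate with controls excluded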
NLRP3 yeast inh: NALP3 inflammasome inhibitors in reconstituted yeast, primary screen, luminescence, uHTS. Yeast reconstituted NLRP3/ASC/caspase-1, beta-gal luminescence, 24 h. inhibition, % at 10 µM. 330,000 tested, 0.39% active;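 active means inhibition of 50% or more; inactive means inhibition below 50%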;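 further: plate controls were induced DMSO wells for no effect and uninduced yeast grown without galactose for full effect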
TIM10 inh: growth inhibitors of isogenic TIM10 control yeast, primary screen, counter-screen for tim10-1 yeast inhibitor project, luminescence, uHTS; S. cerevisiae TIM10 strain growth, BacTiter-Glo luminescence, 24 h; inhibition, % at 10 µM; 330,000 tested, 1.4% active; AID 463195, 2010;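 active means inhibition of 40% or more at the single tested concentration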;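 further: wild-type TIM10 isogenic control strain grown at permissive 25 °C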
tim23-1 inh: growth inhibitors of tim23-1 mutant yeast, primary screen, luminescence, uHTS. S. cerevisiae tim23-1 growth, BacTiter-Glo luminescence, 24 h. inhibition, % at 20 µM. 330,000 tested, 1.3% active;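 active means growth inhibition of the mutant yeast at or above 50%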;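 further: temperature-sensitive mutant grown at 25 °C; plate controls were DMSO-treated mutant yeast for no effect and medium wells lacking yeast for full effect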
tim10-1 inh: growth inhibitors of tim10-1 mutant yeast, primary screen, luminescence, uHTS; inhibition, % at 20 µM; 330,000 tested, 2.2% active; AID 463190, 2010; S. cerevisiae tim10-1 ts strain growth, BacTiter-Glo, 24 h;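 active means inhibition of at least 40%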;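 further: mutant grown at 25 °C; 0% = DMSO wells with yeast and 100% = wells holding no yeast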
tim10-1 conf: growth inhibitors of tim10-1 mutant yeast, confirmation, single concentration, luminescence, S. cerevisiae. shares compounds with tim10-1 inh. inhibition, % at 20 µM. S. cerevisiae tim10-1 ts strain growth, BacTiter-Glo, 24 h. 7,400 tested, 56% active;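 active means inhibition of yeast growth at or above a set limit in either of two repeat tests at 20 µM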;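 further: tim10-1 mutant grown at permissive 25 °C to find synthetic lethal compounds; 0% = DMSO yeast wells and 100% = medium wells without yeast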
TIM10 conf: growth inhibitors of wild-type TIM10 yeast, confirmation, counter-screen for tim10-1 synthetic lethality project, single concentration, luminescence, S. cerevisiae. shares compounds with TIM10 inh. S. cerevisiae tim10 strain growth, BacTiter-Glo luminescence, 24 h. inhibition, % at 10 µM. 4,600 tested, 63% active;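 active means inhibition of yeast growth at or above a set limit in either of two replicates at 10 µM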;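 further: this counterscreen used the strain with wild-type TIM10; 0% = yeast with DMSO and 100% = medium wells lacking yeast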
Active calls of the source: *; x = not tested or not shown.

SMILES | Yeast superoxide | NLRP3 yeast inh | TIM10 inh | tim23-1 inh | tim10-1 inh | tim10-1 conf | TIM10 conf
CC(C)c1ccccc1NC(=S)NN(Cc1ccccc1)c1ccccc1 | 109.0 | 4.0 | 51.9* | 33.7 | 45.6* | 32.1* | 28.6*
O=C(c1cc2ccccc2o1)N1CCN(c2ccccn2)CC1 | 90.8 | 22.0 | 15.7 | 16.8 | 20.2 | x | x
CCCOc1nc2ccccc2cc1/C=C/C(=O)O | 115.0 | 16.1 | 21.3 | 29.5 | 16.4 | x | x
Cc1ccc(C(C)NC(=O)C2CCCC2)c(C)c1 (configuration not stated) | 88.5 | 7.2 | -10.0 | 4.6 | 3.5 | x | x
Cc1ccc(-n2cc3c(-c4cccc(Br)c4)nnc(C)c3n2)cc1 | 94.2 | 24.8 | 44.4* | 41.3 | 34.7 | x | 30.7*
O=c1c2cc(Cl)ccc2nc(-c2ccc(Cl)c(Cl)c2)n1O | 99.9 | 24.2 | 29.5 | 49.1 | 3.4 | x | x
COc1ccc(CC(=O)O/N=C(\N)Cc2cccc3ccccc23)cc1 | 113.4 | 11.8 | 47.7* | 16.5 | 44.1* | 49.9* | 53.0*
CC(C)/C=C(/C(=O)c1ccc(Cl)cc1Cl)n1cncn1 | 117.7 | 16.1 | 41.8* | 41.2 | 20.1 | x | 5.9
COc1cc(/C=C2\SC(c3ccc(C)cc3)=NC2=O)ccc1O | 86.0 | 18.0 | 46.2* | 49.5 | 52.5* | 31.2* | 43.3*
C=CCNC(=S)N/N=C/c1ccc(-c2ccc(OC)cc2)o1 | 79.1 | 11.7 | 41.6* | 17.2 | 15.3 | x | 36.4*
COc1ccc(Cn2c(SCc3ccc(C)cc3)nc3cc(OC)c(OC)cc3c2=N)cc1Cl | 83.6 | 18.9 | 61.9* | 41.6 | 90.3* | 87.0* | -6.1
O=C(Nc1ccc(Cl)cn1)c1ccc(Oc2ccccc2)cc1 | 96.4 | 34.5 | 74.7* | 12.3 | -5.1 | x | 17.4
Cc1cc(C)c(S(=O)(=O)ON2C(=O)c3ccccc3C2=O)cc1C | 116.0 | 26.4 | 44.7* | 13.8 | 70.5* | 60.2* | 73.6*
O=C(c1ccccc1)N1CCSC1=S | 97.5 | -10.9 | 5.1 | 36.6 | 18.1 | x | x
Cc1cnc(NC(=O)C2CC=CCC2)s1 (configuration not stated) | 88.9 | 12.3 | -9.2 | 23.6 | 15.2 | x | x
COc1ccc(CCNC(=O)/C=C/c2ccc(S(=O)(=O)N3CCOCC3)cc2)cc1 | 103.8 | 13.3 | 9.1 | 6.2 | 7.4 | x | x
CN(CC(=O)O/N=C(\N)c1ccccn1)S(=O)(=O)c1ccc(Br)cc1 | 111.1 | 19.6 | 12.6 | 22.7 | 31.9 | x | x
Cc1scc(-c2n[nH]c(=S)n2C(C)c2ccccc2)c1C (configuration not stated) | 103.2 | 31.0 | 42.6* | 36.7 | 42.5* | 29.0 | 9.6
CC(=O)Nc1cccc(C(=O)NNC(=O)c2n[nH]c(=O)c3ccccc23)c1 | 94.3 | 1.2 | 1.8 | 3.8 | 3.5 | x | x
Cc1cc(C)cc(-n2cnc3cc(C(=O)O)ccc32)c1 | 105.9 | -0.8 | 10.3 | 9.4 | -3.5 | x | x
Cc1cc(N=Cc2c(O)n(-c3ccc4c(c3)OCO4)c(=O)c3ccccc23)ccn1 | 84.9 | 18.9 | 53.2* | 24.8 | 26.5 | x | 36.5*
COc1ccc(OCC(=O)O/N=C(\N)Cc2ccc(Cl)cc2)cc1 | 106.9 | 27.8 | 54.1* | 47.3 | 62.3* | 57.7* | -40.0
COc1ccc(NC(=O)c2cccc(Cn3cc(Br)cn3)c2)cn1 | 116.6 | 24.1 | 21.1 | 14.6 | 22.0 | x | x
Cc1ccc(NC(=O)c2ccc3ccccc3n2)nc1 | 105.7 | -1.8 | 70.2* | 43.3 | 52.1* | 36.0* | 74.4*
COc1cccc(/C=N/NC(=O)c2c(C)nc3ccc(Br)cn23)c1O | 92.9 | 21.7 | 45.4* | 11.0 | 41.3* | 18.8 | 61.2*
SMILES | Yeast superoxide | NLRP3 yeast inh | TIM10 inh | tim23-1 inh | tim10-1 inh | tim10-1 conf | TIM10 conf
COc1cc(C(=O)NC2CCCCCCC2)cc(OC)c1OC | 113.3 | -0.3 | 11.1 | 5.7 | -0.7 | x | x
Cc1nnc(-c2cccc(Br)c2)c2cn(-c3ccccc3Cl)nc12 | 89.1 | -14.2 | 51.4* | 41.7 | 51.0* | 39.2* | 49.9*
O=C1C(Cl)=C(N2CCCCC2)C(=O)N1c1ccccc1Cl | 91.0 | 12.5 | 31.1 | 41.2 | 38.5 | x | x
Cc1ccc(S(=O)(=O)ON2C(=O)c3ccccc3C2=O)c(C)c1 | 82.1 | x | x | x | x | x | x
CCN(CC)c1ncnc2c1ncn2Cc1c(Cl)cccc1Cl | 96.2 | 9.5 | 42.4* | 40.6 | 50.0* | 36.5* | -8.3
CCC(C(=O)Nc1cccc(C(F)(F)F)c1)c1ccccc1 (configuration not stated) | 103.1 | -5.4 | 40.3* | 28.6 | 38.9 | x | 47.0*
O=C(COC(=O)c1cc(=O)c2ccccc2o1)Nc1ccc2ccccc2c1 | 75.5 | 30.4 | -12.2 | 11.5 | 6.4 | x | x
O=C(O)C12CC3CC(C1)CC(n1cnc(Cl)n1)(C3)C2 | 114.3 | 13.8 | -8.5 | 16.6 | 16.7 | x | x
COc1ccccc1C(=O)Nc1c(C)cc(Br)cc1C | 79.5 | 33.0 | 18.0 | 45.7 | 36.2 | x | x
COc1ccc(OC)c(C(=O)/C=C/c2cccnc2)c1 | 89.8 | 9.5 | 42.0* | 33.3 | 48.5* | 32.3* | 33.9*
COc1ccc(C(=O)Nc2ccc(C(=O)Nc3nccs3)cc2)cc1[N+](=O)[O-] | 110.9 | 3.9 | 3.3 | 5.1 | 3.7 | x | x
COc1ccc(-n2cc(-c3ccc(Cl)cc3)[nH]c2=S)cc1 | 101.5 | 21.3 | -18.6 | -10.1 | 6.5 | x | x
Cc1cc(C)n(-c2ccc(C(=O)OCC(=O)Nc3ccccc3F)cc2)n1 | 97.6 | 22.7 | 10.9 | 17.0 | 12.3 | x | x
COc1ccc(OCC(=O)O/N=C(\N)Cc2ccc(Cl)cc2Cl)cc1 | 95.0 | 30.7 | 49.6* | 49.7 | 63.5* | 62.6* | 45.9*
CC(C)(C)c1ccc(S(=O)(=O)N2CCN(c3ccccn3)CC2)cc1 | 96.8 | 7.2 | 4.7 | -11.4 | -1.7 | x | x
COc1ccccc1Cn1c(-c2ccco2)nc2nc3ccccc3nc21 | 114.1 | 12.2 | 28.4 | 11.1 | 30.9 | x | x
CN(C)/C(=N\S(=O)(=O)c1ccccc1)c1ccc(F)cc1 | 105.3 | 12.0 | 61.5* | 3.5 | -10.5 | x | 0.1
O=C(Oc1ccc(/C=N/O)cc1)c1ccccc1Cl | 94.8 | 13.7 | 56.6* | 46.8 | 51.8* | 45.0* | 29.0

Screening data from PubChem.
